Data published in PubChem BioAssay (NCATS).
Results filed as inconclusive are left out. Entries that show only a call come without a potency. The source made the active and inactive calls. Calls come from the whole dose curve; as a rule, active = well fitted inhibition curve with a large enough effect; inconclusive = small, poorly fitted or top-dose-only effect; inactive = no such curve, though single readings can be large or run the other way.

Experiment: qHTS for Inhibitors of the Aldehyde Dehydrogenase Family (ALDH1A2, ALDH1A3, ALDH2, ALDH3A1) (AID 2061307); note: nearly all actives have a fitted effect of over 50% in size; for potency: test system not described further here
Details: ALDH inhibition qHTS; series mostly up to 50.3 µM
Potency is the fitted concentration of half-maximal effect.

Structure (SMILES)	Potency
O=C(Nc1ncc(Cc2ccc(C(F)(F)F)cc2)s1)C1CCC(c2ccccc2)CC1 (stereo not given)	inactive
CCOC(=O)Cc1ccc(NC(=O)n2ncc3cc(Cl)ccc32)cc1	inactive
C[S+](=O)([O-])c1ccc(-c2nnc3ccc(C(=O)NCCc4ccccc4F)cn23)cc1	inactive
Brc1ccc(CN2CCC(N(CCc3ccccc3)Cc3ccccc3)CC2)cc1	inactive
O=C(CSc1nc2ncccc2c(=O)n1-c1ccccc1)Nc1ccccc1	inactive
CCN(CC)C(=O)c1ccc(S(=O)(=O)N2CCC(c3nc4ccccc4s3)CC2)cc1	inactive
COc1ccccc1Nc1ccc2c(O)cc(S(=O)(=O)O)cc2c1	31.6 µM (active)
COc1ccc(-n2c(C)c(C(C)=O)c3cc(OC(=O)c4ccccc4OC(C)=O)ccc32)cc1	inactive
C=Cc1cc(NC(=O)CN)cc(-c2nn3c(=O)cc(N4CCNCC4)nc3s2)c1	inactive
COc1ccccc1CN1CCC(N(CCc2ccccc2)Cc2ccccc2)CC1	inactive
CCOc1c(Cl)cc(CNc2ccc3[nH]c(=O)[nH]c3c2)cc1OC	inactive
COc1cc(O)c(C(CC(=O)N2CC(C)CC(C)C2)c2ccc(C(N)=O)cc2)c(OC)c1 (stereo not given)	0.282 µM (active)
NC(=O)c1cccc2c1CCCN2C(=O)c1csc(-c2ccc(Cl)cc2)n1	inactive
COc1cc(O)c(C(CC(=O)N2CC(C)CC(C)C2)c2ccccc2Cl)c(OC)c1 (stereo not given)	1 µM (active)
Cc1ccccc1CN1CCN(Cc2ccc3ccccc3n2)CC1CCO (stereo not given)	3.18 µM (active)
CNc1nc2c(s1)C(c1ccccc1Br)CC(=O)N2 (stereo not given)	10.1 µM (active)
Cc1oc(-c2ccc(C(F)(F)F)cc2)nc1COc1cccc2cc(NS(=O)(=O)C(F)(F)F)ccc12	12.7 µM (active)
O=C(Nc1cc(C(F)(F)F)ccc1Cl)c1nc2ccccc2nc1N1CCCCC1	inactive
FC(F)(F)c1ccc(CNc2nc(-c3ccncc3)nc3ccccc23)cc1	4.47 µM (active)
O=C1CN(S(=O)(=O)c2cccc(C(=O)Nc3ccc(OC(F)(F)F)cc3)c2)CCN1	inactive

Structure (SMILES)	Potency
CCOC(=O)COc1ccc2c(c1)c(C(=O)c1ccccc1)c(C)n2-c1ccc(OC)cc1	inactive
CC(Sc1nc2nn(C3COC3)cc2c(=O)n1-c1ccccc1)c1ccccc1 (stereo not given)	inactive
Cc1ccc2c(c1)/C(=C\C(=O)c1cccnc1)C(=O)N2	inactive
CC(NC(=O)c1c(O)nc2ccccn2c1=O)c1ccccc1 (stereo not given)	inactive
O=C(N/N=C/c1ccc(Sc2ccccn2)s1)c1cccc(F)c1	15.9 µM (active)
O=C(Nc1ccc(S(=O)(=O)N2CCOCC2)cc1)c1ccc(CN2CCc3ccccc3C2)cc1	inactive
CCn1c(C(=O)NCCc2ccc(OC)cc2)cc2sccc21	2.01 µM (active)
O=C(NCCN1CCN(c2cccc(Cl)c2)CC1)Nc1ccccc1C(F)(F)F	inactive
COCCN(CC(=O)Nc1cccc(C)c1C)C(=O)c1cc2c(s1)CCC2	inactive
O=C(c1cc(-c2ccccc2Cl)nc2ccccc12)N1CCN(c2ccccc2O)CC1	inactive
Cc1ccccc1C(=O)c1no[n+]([O-])c1C(=O)c1ccccc1C	10 µM (active)
COc1cccc(CNc2ccc(S(=O)(=O)Nc3nc4ccccc4[nH]3)cc2)c1O	inactive
O=C(O)c1ccc(-c2ccc3ncnc(NCc4cccs4)c3c2)o1	inactive
CCN(CC)S(=O)(=O)c1ccc(NC(=O)c2ccc(CN3CCc4ccccc4C3)cc2)cc1	inactive
c1coc(-c2ccc3nncn3c2)c1	8.96 µM (active)
NNC(=O)c1ccc2ccccc2n1	inactive
O=C1Cc2cc(S(=O)(=O)N3CCN(c4ccc(C(=O)O)cc4)CC3)ccc2N1	inactive
Fc1ccc(Cn2cnc3ccccc32)cc1Cl	8.96 µM (active)
NC(=O)c1ccc(NC(=O)c2cnn(-c3ccccc3)n2)cc1	inactive
O=C1NC(c2ccc(N3CCOCC3)cc2)(c2ccsc2)CC(O)=C1Sc1ccccc1Cl (stereo not given)	inactive
